PubChem BioAssay AID1159580 (chemical genetic matrix, 2015)
Several values for one entry are separate records, joined by “and”; a condition that tells them apart may be missing. Identical values can stand only once. Hit rate of the full screen: of about 5,500 compounds, about 2,000 (36%) were called active. Inconclusive results (about 18%) are left out. Cut-off read from the data, not from the text of the source: active = normalized growth mostly below about 0.91 (no sharp cut-off); inconclusive = no clear call, values can overlap the other calls; inactive = mostly above about 0.92. The list shows a part of the results.

Experiment: chemical genetic growth profiling, strain panel (AID 1159580);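 note: tested at 20 µM; growth read once vehicle control cultures reached saturation at 30 °C; 1 = growth at the plate median or of vehicle wells; lower values mean less growth of the strain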
Settings: S. cerevisiae deletion strains, growth OD

CCOC(=O)CCCCCCCCCCCCC1C=CCC1 (centres undefined)
normalized growth (locus YAL013W, strain DEP1, stronger effect = lower value): 0.054 (active)
normalized growth (locus YAL021C, strain ccr4, stronger effect = lower value): 1.01 (inactive)
normalized growth (locus YAL026C, strain drs2, stronger effect = lower value): 1 (inactive)
normalized growth (locus YAL030W, strain snc1, stronger effect = lower value): 0.982 (inactive)
normalized growth (locus YBL061C, strain skt5, stronger effect = lower value): 0.977 (inactive)
normalized growth (locus YBR009C, strain hhf1, stronger effect = lower value): 0.922 (inactive)
normalized growth (locus YBR021W, strain FUR4, stronger effect = lower value): 0.0914 (active)
normalized growth (locus YBR023C, strain chs3, stronger effect = lower value): 0.979 (inactive)
normalized growth (locus YBR171W, strain sec66, stronger effect = lower value): 0.973 (inactive)
normalized growth (locus YBR229C, strain ROT2, stronger effect = lower value): 0.0494 (active)
normalized growth (locus YBR231C, strain swc5, stronger effect = lower value): 0.978 (inactive)
normalized growth (locus YBR279W, strain paf1, stronger effect = lower value): 0.981 (inactive)
normalized growth (locus YCL011C, strain gbp2, stronger effect = lower value): 0.967 (inactive)
normalized growth (locus YCL016C, strain dcc1, stronger effect = lower value): 0.981 (inactive)
normalized growth (locus YCL029C, strain bik1, stronger effect = lower value): 0.067 (active)
normalized growth (locus YCL061C, strain MRC1, stronger effect = lower value): 0.983 (inactive)
normalized growth (locus YCL069W, strain vba3, stronger effect = lower value): 0.981 (inactive)
normalized growth (locus YCR088W, strain abp1, stronger effect = lower value): 0.983 (inactive)
normalized growth (locus YDL005C, strain med2, stronger effect = lower value): 0.974 (inactive)
normalized growth (locus YDL035C, strain GPR1, stronger effect = lower value): 0.0527 (active)
normalized growth (locus YDL040C, strain nat1, stronger effect = lower value): 0.974 (inactive)
normalized growth (locus YDL074C, strain BRE1, stronger effect = lower value): 0.0833 (active)
normalized growth (locus YDL101C, strain DUN1, stronger effect = lower value): 0.0581 (active)
normalized growth (locus YDL134C, strain PPH21, stronger effect = lower value): 0.0502 (active)
normalized growth (locus YDL185W, strain tfp1, stronger effect = lower value): 0.499 (active)
normalized growth (locus YDL192W, strain arf1, stronger effect = lower value): 0.0606 (active)
normalized growth (locus YDR001C, strain nth1, stronger effect = lower value): 0.994 (inactive)
normalized growth (locus YDR069C, strain doa4, stronger effect = lower value): 0.958 (inactive)
normalized growth (locus YDR101C, strain arx1, stronger effect = lower value): 0.0619 (active)
normalized growth (locus YDR137W, strain rgp1, stronger effect = lower value): 0.979 (inactive)
normalized growth (locus YDR159W, strain sac3, stronger effect = lower value): 0.978 (inactive)
normalized growth (locus YDR162C, strain NBP2, stronger effect = lower value): 0.0522 (active)
normalized growth (locus YDR195W, strain ref2): 1.06 (inactive)
normalized growth (locus YDR297W, strain sur2, stronger effect = lower value): 0.984 (inactive)
normalized growth (locus YDR318W, strain mcm21, stronger effect = lower value): 0.0614 (active)
normalized growth (locus YDR334W, strain swr1, stronger effect = lower value): 0.976 (inactive)
normalized growth (locus YDR335W, strain msn5, stronger effect = lower value): 1 (inactive)
normalized growth (locus YDR388W, stronger effect = lower value): 0.0583 (active)
normalized growth (locus YDR392W, strain spt3, stronger effect = lower value): 0.497 (active)
normalized growth (locus YDR502C, strain sam2, stronger effect = lower value): 0.0641 (active)
normalized growth (locus YEL003W, strain gim4, stronger effect = lower value): 0.969 (inactive)
normalized growth (locus YEL037C, strain rad23, stronger effect = lower value): 0.989 (inactive)
normalized growth (locus YEL061C, strain CIN8 (second series), stronger effect = lower value): 0.978 (inactive)
normalized growth (locus YEL061C, strain CIN8, stronger effect = lower value): 0.054 (active)
normalized growth (locus YER015W, strain faa2, stronger effect = lower value): 0.982 (inactive)
normalized growth (locus YER016W, strain bim1, stronger effect = lower value): 0.978 (inactive)
normalized growth (locus YER110C, stronger effect = lower value): 0.0827 (active)
normalized growth (locus YER111C, strain swi4, stronger effect = lower value): 0.958 (inactive)
normalized growth (locus YER155C, strain BEM2 (second series), stronger effect = lower value): 0.594 (active)
normalized growth (locus YER155C, strain BEM2, stronger effect = lower value): 0.0734 (active)
normalized growth (locus YER167W, strain BCK2, stronger effect = lower value): 0.0529 (active)
normalized growth (locus YFR010W, strain ubp6, stronger effect = lower value): 0.969 (inactive)
normalized growth (locus YGL078C, strain dbp3, stronger effect = lower value): 0.688 (active)
normalized growth (locus YGL086W, strain mad1, stronger effect = lower value): 0.0537 (active)
normalized growth (locus YGL167C, strain pmr1, stronger effect = lower value): 0.972 (inactive)
normalized growth (locus YGL173C, strain kem1, stronger effect = lower value): 0.96 (inactive)
normalized growth (locus YGL227W, strain vid30, stronger effect = lower value): 0.962 (inactive)
normalized growth (locus YGL240W, strain doc1, stronger effect = lower value): 0.972 (inactive)
normalized growth (locus YGL248W, strain PDE1, stronger effect = lower value): 0.0488 (active)
normalized growth (locus YGL253W, strain hxk2, stronger effect = lower value): 0.998 (inactive)
normalized growth (locus YGR078C, strain PAC10, stronger effect = lower value): 0.053 (active)
normalized growth (locus YGR135W, strain pre9, stronger effect = lower value): 0.06 (active)
normalized growth (locus YGR252W, strain gcn5, stronger effect = lower value): 0.11 (active)
normalized growth (locus YHR013C, strain ard1, stronger effect = lower value): 0.815 (active)
normalized growth (locus YHR027C, strain rpn1, stronger effect = lower value): 0.984 (inactive)
normalized growth (locus YHR030C, strain SLT2, stronger effect = lower value): 0.0494 (active) and 0.992 (inactive)
normalized growth (locus YHR079C, strain IRE1 (second series), stronger effect = lower value): 0.0604 (active)
normalized growth (locus YHR079C, strain IRE1, stronger effect = lower value): 0.983 (inactive)
normalized growth (locus YHR094C, strain hxt1, stronger effect = lower value): 0.0651 (active)
normalized growth (locus YHR129C, strain ARP1, stronger effect = lower value): 0.0559 (active)
normalized growth (locus YHR142W, strain chs7, stronger effect = lower value): 0.975 (inactive)
normalized growth (locus YHR200W, strain rpn10, stronger effect = lower value): 0.0588 (active)
normalized growth (locus YIL066C, strain RNR3, stronger effect = lower value): 0.0493 (active)
normalized growth (locus YIL073C, strain SPO22, stronger effect = lower value): 0.148 (active)
normalized growth (locus YIL125W, strain kgd1, stronger effect = lower value): 0.773 (active)
normalized growth (locus YIR030C, strain dcg1, stronger effect = lower value): 0.0637 (active)
normalized growth (locus YJL092W, strain hpr5, stronger effect = lower value): 0.994 (inactive)
normalized growth (locus YJL095W, strain BCK1 (second series), stronger effect = lower value): 0.969 (inactive)
normalized growth (locus YJL095W, strain BCK1, stronger effect = lower value): 0.0599 (active) and 0.989 (inactive)
normalized growth (locus YJL115W, strain asf1, stronger effect = lower value): 0.99 (inactive)
normalized growth (locus YJL129C, strain trk1, stronger effect = lower value): 0.91 (inactive)
normalized growth (locus YJL134W, strain LCB3, stronger effect = lower value): 0.0504 (active)
normalized growth (locus YJL154C, strain vps35, stronger effect = lower value): 0.997 (inactive)
normalized growth (locus YJL164C, strain tpk1, stronger effect = lower value): 0.952 (inactive)
normalized growth (locus YJL166W, strain qcr8, stronger effect = lower value): 0.942 (inactive)
normalized growth (locus YJL168C, strain set2, stronger effect = lower value): 0.0586 (active)
normalized growth (locus YJL187C, strain SWE1 (second series), stronger effect = lower value): 0.0498 (active)
normalized growth (locus YJL187C, strain SWE1, stronger effect = lower value): 0.98 (inactive)
normalized growth (locus YJR043C, strain POL32, stronger effect = lower value): 0.0731 (active)
